Experimental findings from ChEMBL document CHEMBL3988442, “University of Dundee, Small-Polar-MMV Screening Library” (2021) are described below.

This experiment concerns the target AMP-activated protein kinase, AMPK (Homo sapiens) (UniProt P54646+O43741+P54619+Q9UGJ0+Q9Y478+Q13131+Q9UGI9). The experiment is described as follows: AMP-dependent Kinase enzyme assay. An in vitro enzyme assay that detects ADP turnover that is directly proportional to AMPK activity. This uses naive AMPK that is activated during the assay with MK-8722. On the set-up: scale not given: direction of the effect not stated beside the values. Type of experiment: functional. To be noted: 30 µM.
In the case of `CSc1ccc(OCCN2CCNC(=O)C2C)cc1` (stereo not given), the Percent Effect turned out to be 6.4%.

Regarding `Cc1csc(C(C)(C)NCCOc2ccc(CC#N)cc2)n1`, the Percent Effect was -8.66%.

As to `Cc1ncc(CNC(=O)NCC(C)Oc2ccccc2F)s1` (stereo not given), the Percent Effect turned out to be 6.1%.

For `COc1nc2c(cc1C(=O)NC(C)Cc1cc(C)n[nH]1)CCC2` (stereo not given), the Percent Effect is -15.8%.

As for `CC(C)c1ocnc1C(=O)Nc1cccc(Cn2ccccc2=O)c1`, the Percent Effect turned out to be 8.27%.

As for `Cc1cccc(C)c1Nc1noc2c1CN(C(=O)c1c[nH]nc1C)CC2`, the Percent Effect came to 6.37%.

Regarding `Cc1nccn1CCN(C)C(=O)c1cn(CC2CCCCC2)nn1`, the Percent Effect turned out to be 9.45%.

Turning to `COc1cccc(CCC(=O)Nc2ccn(C)n2)c1OC`, the Percent Effect is 10.3%.

For the compound `COc1ccc(C)nc1NC(=O)CCc1c(C)nn(C)c1C`, the Percent Effect is -7.06%.

Turning to `Cc1ccccc1C(=O)NC[C@@H]1CCN(C(=O)c2cscn2)C[C@H]1O`, the Percent Effect came to 1.22%.

Regarding `Cc1nn(C)c(C)c1-c1ccc(=O)n(C(C)C(=O)NC2CC2)n1` (stereo not given), the Percent Effect was determined as 9.59%.

`CN(C)S(=O)(=O)N1CCC(C(O)c2ccc(Cl)cc2)CC1` (stereo not given): the Percent Effect was found to be 4.77%.

As for `O=C(CCn1cccn1)N1CCC(c2nnc(-c3ccsc3)o2)CC1`, the Percent Effect amounted to 4.17%.

For `CC(C)Cc1cc(C(=O)N2CCC(N3CCCC3)CC2)cc(O)n1`, the Percent Effect was found to be 1.87%.

On to `CN(Cc1ccc2c(c1)OCO2)Cc1cscn1`, for which the Percent Effect was -5.54%.

Regarding `CCc1nnc(NC(=O)NCCN(C)C(=O)OC(C)(C)C)s1`, the Percent Effect is -3.38%.

Turning to `Cc1ccc2[nH]c(CNC(=O)C3CC4(CCNCC4)CN3C)nc2c1C` (stereo not given), the Percent Effect is -16.1%.

Regarding `CC(C)CC(=O)N1Cc2ccccc2CC1C(=O)Nc1nncs1` (stereo not given), the Percent Effect was -25.1%.

With `CCN(C)Cc1cccc(CNC(=O)CSCc2ccncc2)c1`, the Percent Effect is -11.3%.

`NC(=O)CC1CCN(Cc2ccccc2OCC(F)(F)F)CC1`: the Percent Effect was -3.02%.
